# In the library only some 1.5% were active in any assay of this set; here they are far more common.
# MEX-5 binding: C. elegans MEX-5 TCR-2 RNA binding activity. MEX-5/FITC-TCR2 RNA binding, fluorescence polarization; hits give low values. activity score (negative = inhibition of binding), % at 10 µM. 300,000 tested, 0.38% active. AID 1832;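 active = inhibition past about -25% in most replicates, and total fluorescence under double the plate's negative control median, limit read from the data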;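 note: 0% = DMSO and -100% = 5 µM competing unlabeled TCR2 RNA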
# E coli Lon inh: inhibitors of E. coli Lon protease; 360,000 tested, 0.42% active; inhibition, % at 7.94 µM; purified E. coli Lon protease, fluorescence polarization; in the data active = inhibition above about 13%, passing the limit was not always enough;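 note: 0% = enzyme with probe and DMSO and 100% = no enzyme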
# Bcl-xL primary: inhibitors of human Bcl-xL | inhibition, % at 10.9 µM | AID 2129 | Q07817 | 320,000 tested, 0.7% active | GST-Bcl-xL / FITC-Bim BH3 peptide fluorescence polarization;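 active = inhibition above the mean of all tested compounds plus 3 SD, cutoff set per campaign, cut at about 30% in these data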;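 note: 0% = DMSO wells and 100% = unlabeled Bim-BH3 peptide competitor; inhibitors lower millipolarization by displacing the labeled peptide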
# Target sequence (Q07817 whole entry, looked up): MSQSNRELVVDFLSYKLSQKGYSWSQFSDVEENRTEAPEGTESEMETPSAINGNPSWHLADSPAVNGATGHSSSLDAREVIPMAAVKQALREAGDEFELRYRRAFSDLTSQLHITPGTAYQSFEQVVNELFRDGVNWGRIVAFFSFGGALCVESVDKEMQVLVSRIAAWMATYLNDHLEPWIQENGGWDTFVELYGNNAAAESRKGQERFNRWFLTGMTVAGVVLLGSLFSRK
# GLD-1 RNA inh: GLD-1-TGE RNA interaction inhibition (C. elegans); AID 2280; purified GLD-1 + fluorescein TGE RNA, fluorescence polarization; 320,000 tested, 0.44% active; inhibition, % at 5.96 µM; Q17339;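 active = percent inhibition above a per-plate cutoff, the plate mean of test compounds plus 3 SD, cut at about 30% in these data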;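 note: 0% = DMSO wells with GLD-1 and probe and 100% = wells lacking GLD-1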
# EBV gp42 inh: EBV gp42 inhibition. Q1HVG2. Fluorescence polarization binding assay, mP read-out. inhibition, % (tested at 21.74 µM). 220,000 tested, 0.42% active; in the data active = inhibition above about 50%
# MCL1 BIM primary: inhibitors of human MCL1 binding to BIM-BH3 peptide. Q07820. 320,000 tested, 0.68% active. GST-MCL1 / FITC-Bim-BH3 fluorescence polarization. inhibition, % at 10.9 µM. AID 2057;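 active = inhibition above the mean inhibition of all tested compounds plus 3 SD, set per campaign, cut at about 40% in these data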;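 note: 0% = DMSO wells and 100% = unlabeled Bim-BH3 peptide control; higher means more loss of mP so more displacement of Bim peptide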
# Target sequence (Q07820 whole entry, looked up): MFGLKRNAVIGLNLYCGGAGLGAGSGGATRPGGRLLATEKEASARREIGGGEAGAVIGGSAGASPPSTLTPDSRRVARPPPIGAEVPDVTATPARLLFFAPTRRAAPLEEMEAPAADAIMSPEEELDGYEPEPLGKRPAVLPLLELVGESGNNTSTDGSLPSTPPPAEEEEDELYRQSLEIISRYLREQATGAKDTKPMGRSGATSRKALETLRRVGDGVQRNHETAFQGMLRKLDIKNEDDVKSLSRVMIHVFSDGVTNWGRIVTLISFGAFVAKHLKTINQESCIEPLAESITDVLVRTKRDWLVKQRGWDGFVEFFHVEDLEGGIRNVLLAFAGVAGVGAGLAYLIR
# The depositor's hits bear a star; i = inactive; ? = inconclusive; nt = no result shown.
SMILES,MEX-5 binding,E coli Lon inh,Bcl-xL primary,GLD-1 RNA inh,EBV gp42 inh,MCL1 BIM primary
C=CCN1C(=O)/C(=C2/Sc3ccc(OC)cc3N2CC)SC1=S,-39.8*,-9.3,1.8,-2.9,nt,-0.2
COc1ccc2c(C=Nc3c(C)n(C)n(-c4ccccc4)c3=O)c(O)n(Cc3ccco3)c(=O)c2c1,-13.4,-10.8,-10.1,19.3,78.4*,-7.9
CN(CCO)c1nc(N)c2c(N)nc3c(c2c1C#N)CC(=O)N3Cc1cccs1,2.3,4.5,35.8*,-1.1,6.3,41.4*
O=C(CSc1nnc(-c2ccc(Br)cc2)n1CCc1ccccc1)NC1CCS(=O)(=O)C1 (stereo not drawn),-1.9,-3.5,-6.1,2.7,-26.6,-13.4
CCN1/C(=C/C=C/c2oc3ccc4ccccc4c3[n+]2CC)Oc2ccc3ccccc3c21,5.3,nt,80.1*,-69.3,162.2*,134.6*
CC1(C)CC(=O)C=C(c2cccc(O)c2)C1=O,nt,-3.4,5.3,3.5,nt,5.7
Oc1c(C=Nc2ccccc2)sc(=S)n1Cc1ccccc1,-43.5*,-24.3,-25.3,-18.5,-57.6,-36.5
O=C(NNC(=O)c1ccccc1[N+](=O)[O-])c1ccccn1,-29.1*,-5.5,-6.6,-5.0,-1.2,-1.4
CCOC(=O)C1=C(C)OC(N)=C(C#N)C1c1ccc(O)c(OC)c1 (stereo not drawn),-39.6*,-1.6,-0.1,6.5,-19.6,-0.9
N#CC1(NC(=O)CSc2nnc3n2CCCCC3)CCCCC1,nt,-1.8,nt,4.0,nt,nt
CC(C)(C)OCC1CO1 (stereo not drawn),nt,8.2,5.8,4.8,nt,-2.0
CCCCN(C(=O)c1ccc(N(C)S(=O)(=O)c2ccc(C)cc2)cc1)c1c(N)n(CCCC)c(=O)[nH]c1=O,2.8,-21.1,-0.5,7.2,nt,-1.0
O=C(CCc1nnc(CCc2c[nH]c3ccccc23)o1)NC1CCC1,-0.9,1.2,4.2,3.8,-7.0,1.9
CCOc1ccccc1OC(=O)CN1C(=O)c2ccccc2C1=O,0.3,0.8,5.4,5.1,nt,-2.5
Cc1ccc(F)c(C(=O)N2CCCC(C)(C(=O)NS(=O)(=O)C3CC3)C2)c1F (stereo not drawn),nt,-8.3,nt,nt,nt,nt
COc1ccc2cc(/C=C3\SC(=S)NC3=O)c(N3CCOCC3)nc2c1,-26.1*,-52.3,-20.2,-5.0,-7.0,-59.2
COC(=O)c1ccccc1NC(=O)CCS(=O)(=O)c1ccc(Br)cc1,0.4,2.8,nt,nt,75.5*,nt
CCNc1cc2oc(=O)c(CN3CCOCC3)c(C)c2cc1C,nt,8.8,32.2*,21.8,12.5,29.3
CN(C(=O)c1ccc(S(=O)(=O)N2CCOCC2)cc1)C1CCS(=O)(=O)C1 (stereo not drawn),-0.8,-1.7,1.2,0.6,nt,-1.8
COC(=O)[C@H](CCSC)NC(=O)NC1CCN(Cc2ccccc2)CC1,-35.5*,-0.9,15.6,9.6,-18.8,19.3
O=C(NCc1ccccc1Br)c1cccc2c1C(=O)c1ccc(N3CCC(Cc4ccccc4)CC3)cc1S2(=O)=O,nt,-23.1,nt,157.0*,nt,nt
O=C(c1ccc2c(c1)CCN2S(=O)(=O)c1ccccc1)N1CCN(c2ccccc2)CC1,0.6,-14.7,4.1,10.1,nt,6.7
O=C(N/N=C/c1ccc(-c2cccc([N+](=O)[O-])c2)o1)c1ccc([N+](=O)[O-])cc1,-35.4*,-4.7,4.7,-1.7,-7.5,7.9
Cc1ccc(/C=C2\C(=N)N3N=C(CC(=O)N4CCOCC4)SC3=NC2=O)o1,-4.9,-29.4,10.6,6.2,nt,10.5
CC/C(=N/Nc1cccc(C)c1)c1cnnc(SC)n1,-33.3*,-33.6,46.2*,7.2,-11.1,31.1
SMILES,MEX-5 binding,E coli Lon inh,Bcl-xL primary,GLD-1 RNA inh,EBV gp42 inh,MCL1 BIM primary
Cc1nc2cc(C)c(C)cc2s1,1.9,6.8,0.1,0.8,-7.9,4.6
[O-][n+]1c2c(nc3c1-c1ccccc1C3O)CCCC2 (stereo not drawn),-2.8,nt,5.2,-5.3,0.8,1.0
COc1ccc(S(=O)(=O)Nc2c(O)ccc3ccccc23)cc1OC,0.2,5.1,22.5,-4.8,nt,7.0
CCN(CC)S(=O)(=O)c1ccc(C(=O)NCc2ccc3c(c2)cc(C)n3C)cc1,-1.7,7.4,3.0,7.5,-8.3,-1.6
CCn1c(N2CCN(C(=O)c3ccco3)CC2)nc2ccccc21,-1.1,-7.4,2.9,5.7,nt,-1.2
O=C(O)c1ccc(N2C(=O)/C(=C/c3ccc(-c4ccc([N+](=O)[O-])cc4)o3)C=C2c2ccccc2)cc1,-0.9,-31.1,-9.3,-7.1,81.8*,-47.6
Cc1ccc(OCCNC(=O)c2ccc(NC(=O)CC3SC(N4CCCC4)=NC3=O)cc2)cc1 (stereo not drawn),0.7,-0.9,-1.4,-2.1,nt,0.0
CCOc1ccc(NC(=O)c2cc3c(C)nc4ccccc4c3o2)cc1,-3.7,-0.1,0.9,1.0,55.0*,5.3
COc1ccc(NC(=O)c2c(Nc3ccccc3)sc(C(=O)c3ccc(F)cc3)c2N)cc1,-2.9,-0.2,1.1,8.8,18.7,3.0
O=C(O)c1cc(-c2ccco2)nc2ccccc12,-9.8,4.4,33.6*,14.3,-18.9,46.1*
CCOC(=O)c1cc(C#N)c(SCC(N)=O)[nH]c1=O,-23.5,-8.5,38.4*,12.8,13.8,37.8
Cc1ccc(S(=O)(=O)Nc2ccccc2F)cc1C(=O)NNC(=O)c1ccccc1O,-37.2*,5.8,4.1,0.9,nt,7.0
O=C(NCCCN1CCCC1)[C@H](CSCc1ccccc1)N1Cc2ccccc2C1=O,-1.8,3.8,8.3,2.7,0.2,5.2
Cn1cc(/C=C2\SC(=S)N(NC(=O)c3ccccc3)C2=O)c2ccccc21,3.5,-91.7,-41.9,-158.3,89.3*,-77.6
C=CCn1c(C)c(/C=C/c2cc[n+](C)cc2)c2ccccc21,?,i,-74.5,74.2*,nt,-130.3
O=C(C1=NN[C@@H]2C(=O)N(c3cccc(F)c3)C(=O)[C@H]12)c1ccc2ccccc2n1,1.6,-7.9,1.9,-1.4,4.7,-1.4
Cc1cc(C)cc(C(=O)N/N=C/c2ccoc2)c1,0.5,-15.5,5.5,-2.5,nt,1.1
COc1ccc2nc3cc(Cl)ccc3c(Nc3cc(CN4CCCC4)c(O)c(CN4CCCC4)c3)c2n1,-35.7*,4.1,5.0,-1.0,nt,18.8
CCCOc1ccc(-c2c(C(=O)N/N=C(\C)c3ccco3)nnn2-c2nonc2N)cc1,-0.4,19.2,69.3*,-9.8,nt,1.1
O=C(NNC(=O)C12CC3CC(CC(Cl)(C3)C1)C2)c1csc(N2CCOCC2)n1,-5.3,-2.8,2.2,-2.2,nt,7.5
CC(=O)Nc1cc2c(c(Cl)c1Cl)-c1ccccc1C2=O,nt,-1.2,nt,nt,nt,nt
Cc1c(N=Cc2ccco2)c(=O)n(-c2ccccc2)n1C,0.9,0.5,7.3,-2.5,-17.4,6.8
